Experimental data reported in PubChem BioAssay AID504850 (National Center for Advancing Translational Sciences (NCATS), 2011).
Hit rate of the full screen: of about 2,300 compounds, about 1,200 (52%) were called active. Not shown: some 34% with an inconclusive outcome. Calls come from the whole dose curve; as a rule, active = well fitted inhibition curve with a large enough effect; inconclusive = small, poorly fitted or top-dose-only effect, or effect the other way; inactive = no such curve, though single readings can be large or run the other way. So high a share suggests a set chosen from earlier hits. Some of the results follow.

Test: Confirmation screen for delayed death inhibitors of the malarial parasite plastid, 48 hour incubation; note: nearly all actives have a fitted effect of over 65% in size
Conditions: P. falciparum-infected erythrocytes, luciferase growth; series mostly up to 28.7 µM
Summary of the method: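 Erythrocytes infected with luciferase-expressing P. falciparum (2% hematocrit, 0.1% parasitemia) incubated with compounds 48 hours at 37 C, 5% CO2, in RPMI/Albumax. Growth inhibition scored as reduced luminescence after detection reagent.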
Potency is the fitted concentration of half-maximal effect.

Row | SMILES | Potency
1 | COc1cc(C(=O)/C=C/c2cccnc2)ccc1O | 12.6 µM (active)
2 | COc1ccc(C)c2sc(NC(=O)CCS(=O)(=O)c3ccccc3)nc12 | inactive
3 | Cc1c(C#N)c(NC(=O)CCl)n(Cc2cccs2)c1C | 3.98 µM (active)
4 | O=[N+]([O-])c1ccc(CNC2CCCc3ccccc32)cc1 (stereo not drawn) | inactive
5 | CC(C)Oc1ccccc1-c1cc(C(=O)N/N=C/c2cccnc2)c2ccccc2n1 | 11.2 µM (active)
6 | COc1ccc([N+](=O)[O-])c(S(=O)(=O)c2ccc(Cl)cc2)n1 | inactive
7 | O=C(CCN1C(=O)S/C(=C\c2ccccc2)C1=O)NC1CCS(=O)(=O)C1 (stereo not drawn) | inactive
8 | O=C(C[n+]1cccc(CNC(=O)c2ccc(OC(F)F)cc2)c1)Nc1ccc(SC(F)F)cc1 | 5.62 µM (active)
9 | COc1ccccc1OCC(=O)NNc1c2ccccc2nc2ccccc12 | 10 µM (active)
10 | CCN(CC)CCNC(=O)c1ccc(NC(=O)c2ccccc2-c2ccc(C(F)(F)F)cc2)cc1 | 12.6 µM (active)
11 | Cc1onc(-c2ccccc2Cl)c1C(=O)N1CCC(Cc2ccccc2)CC1 | 15.8 µM (active)
12 | O=C1CSC(c2cccnc2)N1CCc1ccccn1 (stereo not drawn) | inactive
13 | COc1cccc(/C=C2\SC(=S)N(CCC(=O)N3CCCCC3CCO)C2=O)c1 (stereo not drawn) | 10 µM (active)
14 | COc1cnc(-c2ccccn2)nc1N(C)c1ccccc1 | 3.55 µM (active)
15 | CN(CCCNC(=O)c1ccc(CS(=O)c2ccc(Br)cc2)o1)Cc1ccccc1 (stereo not drawn) | 8.91 µM (active)
16 | CC(=O)Oc1ccc(-c2csc(Nc3cccnc3)n2)cc1 | inactive
17 | NC1=NC[C@H](Cc2ccc(O)cc2)N1CCc1cccc(F)c1 | 7.94 µM (active)
18 | CN(C)c1ccc(S(=O)(=O)N2CCCCC2)cc1NC(=O)C1=NN(c2ccccc2)C(=O)CC1 | 8.91 µM (active)
19 | Cn1c(/C=C/c2ccc(Cl)cc2)c([N+](=O)[O-])c(=O)n(C)c1=O | 7.94 µM (active)
20 | CCOC(=O)C1CCCCN1Cc1cccc(OCc2ccccc2)c1 (stereo not drawn) | 14.1 µM (active)
21 | Cc1ccc(S(=O)(=O)N2CCCCC2C)cc1[N+](=O)[O-] (stereo not drawn) | inactive
22 | CC[n+]1ccc(/C=C/c2c[nH]c3ccccc23)cc1 | 0.355 µM (active)
23 | CCCCCCCCCC[n+]1cccc2c3ccccc3ccc21 | 0.891 µM (active)
24 | COC(=O)CSc1nc2c(c(-c3ccco3)c1C#N)CCCC2 | 12.6 µM (active)
25 | CCOC(=O)c1c(NC(=O)c2c(-c3ccccc3)noc2C)sc(C)c1-c1ccccc1 | 6.31 µM (active)

Row | SMILES | Potency
26 | Cc1nn(C(C)C(=O)NCCCc2ccccc2)c(=O)c2nn(-c3ccccc3)c(C)c12 (stereo not drawn) | 12.6 µM (active)
27 | O=C(CCl)Nc1cccc2ncccc12 | 4.47 µM (active)
28 | Cc1cc(C(=O)OC(C)C(=O)Nc2nc(-c3ccccc3)cs2)c(C)o1 (stereo not drawn) | inactive
29 | CC(=O)Nc1cccc(C(=O)/C=C/c2ccc(C)cc2)c1 | 15.8 µM (active)
30 | COc1cccc(NC(=O)c2oc3ccccc3c2NC(=O)C2CC2)c1 | 15.8 µM (active)
31 | COc1ccc(CN(CCC(c2ccccc2)c2ccco2)C(=O)c2ccco2)cc1 (stereo not drawn) | 10 µM (active)
32 | COC(=O)c1ccc(COc2ccccc2/C=N/O)o1 | inactive
33 | Cc1ccccc1C1=NC(C(F)(F)F)(C(F)(F)F)c2c(n(-c3ccc(F)cc3)c(=O)[nH]c2=O)N1 | 10 µM (active)
34 | COc1ccc(C2CC(c3cccs3)=NN2C(=O)CSc2nnc(N)s2)cc1OC (stereo not drawn) | 14.1 µM (active)
35 | CCc1nc(SCC(=O)N2c3ccccc3CC2C)c2c(C)c(C)sc2n1 (stereo not drawn) | 11.2 µM (active)
36 | OC1C2(Cc3ccccc3)CN3CCN(C2)CC1(Cc1ccccc1)C3 (stereo not drawn) | 2 µM (active)
37 | CCOc1ccc2c(c1)C(N(CCN1CCOCC1)C(=O)Nc1ccccc1)CC(C)(C)O2 (stereo not drawn) | 12.6 µM (active)
38 | Cn1c(=O)c([N+](=O)[O-])c(-n2ccnc2)c2ccccc21 | 12.6 µM (active)
39 | COc1ccc(-c2oc3ncn(Cc4ccco4)c(=N)c3c2-c2ccc(OC)cc2)cc1 | 7.94 µM (active)
40 | Cc1cc(=O)oc2c1ccc1oc(/C(=N/O)c3ccccc3)c(C)c12 | 7.94 µM (active)
41 | O=c1[nH]c(=O)n(Cc2ccco2)c2c1C(C(F)(F)F)(C(F)(F)F)N=C(CCc1ccccc1)N2 | 11.2 µM (active)
42 | CCCc1nnc(NC(=O)CCC(=O)N2CCN(Cc3ccc(Cl)cc3)CC2)s1 | 12.6 µM (active)
43 | Cc1cccc(Cn2nc(C(C)(C)C)cc2C(=O)Nc2ccc(F)cc2)c1 | 4.47 µM (active)
44 | N#C/C(=C\C=C\c1ccccc1[N+](=O)[O-])C(=O)NC1CCCCC1 | 4.47 µM (active)
45 | N#CCCn1nc(-c2ccc(Cl)cc2)cc1Nc1ccccc1NC(=O)C(F)(F)F | inactive
46 | O=C(Cc1n[nH]c(=O)c2ccccc12)OCc1c(Cl)cccc1Cl | inactive
47 | CCOc1ccc(S(=O)(=O)Nc2cc(S(=O)(=O)N(CC)CC)ccc2N2CCCC2)cc1 | 2.51 µM (active)
48 | Cc1c(Cl)cccc1NC(CC(=O)c1ccccc1)C(=O)O (stereo not drawn) | inactive
49 | COc1cccc(CNC(=O)c2cc3oc4ccccc4c3n2C)c1OC | inactive
50 | CC(C)NS(=O)(=O)c1ccc(NC(=S)NC(=O)c2ccc(-c3ccccc3)cc2)cc1 | 5.01 µM (active)

Row | SMILES | Potency
51 | Cc1ccc(C(=O)N/C(=C\c2ccc(-c3ccc(Cl)cc3)o2)C(=O)NCCCN(C)C)cc1 | 3.98 µM (active)
52 | O=Nc1c(-c2c(O)[nH]c3cc(Br)ccc23)[nH]c2ccccc12 | 7.08 µM (active)
53 | O=C(NC1CCCN(Cc2ccc(Cl)cc2)C1)c1cnc2ccccn2c1=O (stereo not drawn) | 15.8 µM (active)
54 | CCOC(=O)NC(=O)COC(=O)c1ccc(O)cc1 | inactive
55 | CCc1c(C)nc2nc(SCc3ccccc3Cl)[nH]n2c1=O | inactive
56 | O=C(NC1C=CS(=O)(=O)C1)c1sc2ccccc2c1Cl (stereo not drawn) | 6.31 µM (active)
57 | CC(=O)c1ccc(N/N=C(/C(N)=O)C2=NC(C)(C)Cc3ccccc32)cc1 | 7.08 µM (active)
58 | O=C(CSc1nnc(NC(=O)c2ccccc2[N+](=O)[O-])s1)NCC1CCCO1 (stereo not drawn) | inactive
59 | Cc1onc(-c2c(F)cccc2Cl)c1C(=O)N1CCCCC1 | inactive
60 | S=C(Nc1ccccc1Cl)N(Cc1ccccc1)Cc1cccnc1 | 12.6 µM (active)
61 | COc1ccccc1CNC(=O)CN1C(=O)NC(c2ccccc2)(c2ccc(C)c(C)c2)C1=O (stereo not drawn) | 12.6 µM (active)
62 | COC(=O)c1cc(=O)n(Cc2cccs2)c(=Nc2ccccc2)s1 | inactive
63 | CN(C)CCn1c(=O)n(Cc2ccco2)c(=O)c2c3c(sc21)CCCCC3 | 12.6 µM (active)
64 | CCOc1cc(/C=C2/C(=O)ON=C2C)ccc1OCc1ccccc1 | inactive
65 | COc1ccc2c(c1)c(CC(=O)Nc1nnc(C3CC3)s1)c(C)n2C(=O)c1ccc(Cl)cc1 | 14.1 µM (active)
66 | O=C(/C(=C/c1ccc(Cl)cc1)c1nc2ccccc2[nH]1)c1ccccc1 | 1.41 µM (active)
67 | COCCN(C(=O)CCCC(=O)Nc1ccccn1)C(C(=O)NC1CCCCC1)c1ccc(C)cc1 (stereo not drawn) | 11.2 µM (active)
68 | COc1cc2c(cc1OC)CN(C(=O)c1cccc(S(=O)(=O)N3CCc4ccccc43)c1)CC2 | 11.2 µM (active)
69 | Cc1[nH]c(C)c(C(=O)/C=C/c2ccc([N+](=O)[O-])cc2)c1C | 12.6 µM (active)
70 | Cc1cc(C)cc(CC(Cc2nc3ccccc3[nH]2)c2nc3ccccc3[nH]2)c1 (stereo not drawn) | 2.24 µM (active)
71 | C=CCNC(=O)c1onc(CSc2ccc(C)c(C)c2)c1C(=O)O | inactive
72 | CC(NC(=O)CCl)c1ccccc1Br (stereo not drawn) | 2.24 µM (active)
73 | Cc1ccc(C(=O)NC2CCCCC2)cc1S(=O)(=O)N1CCCC1 | 11.2 µM (active)
74 | Cc1ccc(CNS(=O)(=O)c2ccc(C)s2)cc1 | inactive
75 | Cc1cc(=O)n2nc(N3CCC(C(=O)NCc4ccc(Cl)cc4)CC3)sc2n1 | 12.6 µM (active)

Row | SMILES | Potency
76 | CCOc1cc(/C=C2\CN(CC)C/C(=C\c3ccc(O)c(OCC)c3)C2=O)ccc1O | 3.98 µM (active)
77 | COc1ccc(CCNc2cc(C)nc3c(-c4ccc(Cl)cc4)c(C)nn23)cc1OC | 12.6 µM (active)
78 | Cc1ccn2c(NC3CCCC3)c(-c3ccccn3)nc2c1 | 7.08 µM (active)
79 | Cc1ccc(Cl)cc1Nc1nc(-c2sc(NC(=O)C(C)(C)C)nc2C)cs1 | 5.01 µM (active)
80 | CCOC(=O)CSc1nc2sc3c(c2c(=O)n1C1CCCCC1)CCN(C)C3 | 3.16 µM (active)
81 | CCOC(=O)c1c(NC(=O)CSc2c[nH]c3ccccc23)sc2c1CCCC2 | 14.1 µM (active)
82 | CCc1c(C(=O)NC2CCCc3ccccc32)[nH]c(C)c1C(C)=O (stereo not drawn) | inactive
83 | CCOc1ccc(CCn2c(-c3ccco3)nc3ccccc3c2=O)cc1OCC | 10 µM (active)
84 | CCN(CC)S(=O)(=O)c1cccc(NC(=O)c2cc(-c3cccs3)nn2-c2ccccc2)c1 | 11.2 µM (active)
85 | O=C(NC1CCCC1)C1CC(=O)N(CCc2ccccc2)C1 (stereo not drawn) | inactive
86 | Nc1ccc(-c2c3ccc(=O)cc-3oc3cc(O)ccc23)c(C(=O)O)c1 | inactive
87 | COc1cccc(NC(=O)CSc2nc3ccccc3nc2N2CCCC2)c1 | 14.1 µM (active)
88 | O=C(/C=C/c1ccccc1)Nc1sc2c(c1C(=O)O)CCC2 | inactive
89 | COc1ccc(CNC(=O)c2cc(S(=O)(=O)N3CCOCC3)cn2C)cc1 | inactive
90 | COc1ccc(NC(=O)Cc2coc3cc(C)c(C(C)C)cc23)cc1S(=O)(=O)N1CCOCC1 | 12.6 µM (active)
91 | COc1ccc(-c2cn(-c3ccccc3)c3[n+]2CCS3)cc1 | 3.16 µM (active)
92 | CCOC(=O)C1(CCc2ccccc2)CCN(Cc2ccccn2)CC1 | 4.47 µM (active)
93 | COc1ccc(/C=C/C(=O)NC(=S)NN2CCCCC2c2cccnc2)cc1 (stereo not drawn) | 12.6 µM (active)
94 | CCOC(=O)C1CCN(C(=O)C(=O)Nc2ccc3nc4n(c(=O)c3c2)CCCCC4)CC1 | 14.1 µM (active)
95 | COc1ccc(N2CCN(C3CCCN(Cc4ccc(F)cc4)C3)CC2)cc1 (stereo not drawn) | 11.2 µM (active)
96 | CCC(C)[C@@H](NC(=O)OC(C)(C)C)c1nnc(S(=O)(=O)Cc2cccc(C)c2)o1 (stereo partly drawn) | 14.1 µM (active)
97 | Cc1ccc2c(CN(C)Cc3cccc(Cl)c3)cc(=O)oc2c1C | inactive
98 | Cc1onc(NC(=O)c2ccc([N+](=O)[O-])o2)c1Br | 12.6 µM (active)
